# Reference: PMC7862700, “An all-to-all approach to the identification of sequence-specific readers for epigenetic DNA modifications on cytosine”
# Tests used:
# Assay in all cases: DAPPL (digital affinity profiling via proximity ligation, sequencing); 10 mM Tris-HCl pH 7.5, 50 mM NaCl, 1 mM DTT, 4% glycerol, room temperature, 30 min; GST-TFs on glutathione beads, 16-mer random dsDNA library, 0.1% formaldehyde crosslink after washing; high values mean tight binding
# Settings in all cases: protein: recombinant; tags: N-terminal GST; dsDNA, one strand shown
# FLI1 = biological target: T1, FLI1 (Homo sapiens, UniProt Q01543 1-452)
# T1 sequence: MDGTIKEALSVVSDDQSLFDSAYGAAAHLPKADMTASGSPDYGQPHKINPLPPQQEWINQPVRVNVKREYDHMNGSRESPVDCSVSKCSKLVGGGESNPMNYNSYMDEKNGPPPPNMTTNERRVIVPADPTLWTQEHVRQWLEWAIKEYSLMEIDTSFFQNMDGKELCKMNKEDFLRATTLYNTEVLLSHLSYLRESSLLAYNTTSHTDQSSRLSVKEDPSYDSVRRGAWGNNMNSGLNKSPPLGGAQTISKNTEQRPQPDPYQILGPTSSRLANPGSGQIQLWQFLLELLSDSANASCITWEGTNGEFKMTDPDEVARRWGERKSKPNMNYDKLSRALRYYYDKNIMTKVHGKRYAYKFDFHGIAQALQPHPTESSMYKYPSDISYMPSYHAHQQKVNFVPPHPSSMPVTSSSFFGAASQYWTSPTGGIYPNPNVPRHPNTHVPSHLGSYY
# Procedure, shortened: (§1)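 Pools of DNA-barcoded human transcription factors, expressed in yeast as GST fusions on glutathione beads and combined with a tag-only sample, were incubated with 200 nmole of a 16-mer random double-stranded DNA library. Incubation took 30 min at room temperature in Tris/NaCl/DTT/glycerol buffer and was followed by washing, 0.1% formaldehyde crosslinking, proximity ligation (BsaI/T4 ligase, 1 h, 37 °C), PCR amplification and sequencing on an Illumina NextSeq500. Binding signal is the ratio of a hexamer's read frequency for a factor to its frequency for the tag-only sample.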
# ELK1 = biological target: T2, ELK1 (Homo sapiens, UniProt P19419 1-428)
# T2 sequence: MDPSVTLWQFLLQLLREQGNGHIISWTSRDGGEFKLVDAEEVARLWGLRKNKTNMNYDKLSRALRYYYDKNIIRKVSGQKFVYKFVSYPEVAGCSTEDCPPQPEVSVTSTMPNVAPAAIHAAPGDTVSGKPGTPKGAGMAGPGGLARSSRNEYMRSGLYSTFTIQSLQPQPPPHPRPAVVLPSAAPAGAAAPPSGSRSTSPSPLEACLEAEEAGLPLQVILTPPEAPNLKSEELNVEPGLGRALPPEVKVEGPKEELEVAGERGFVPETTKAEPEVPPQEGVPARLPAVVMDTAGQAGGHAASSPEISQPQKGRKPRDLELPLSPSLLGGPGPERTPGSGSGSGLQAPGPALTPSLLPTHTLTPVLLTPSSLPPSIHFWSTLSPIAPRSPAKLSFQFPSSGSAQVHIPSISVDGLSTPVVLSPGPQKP
# Procedure, shortened: as §1
# GABPA = biological target: T3, GABPA (Homo sapiens, UniProt Q06546 1-454)
# T3 sequence: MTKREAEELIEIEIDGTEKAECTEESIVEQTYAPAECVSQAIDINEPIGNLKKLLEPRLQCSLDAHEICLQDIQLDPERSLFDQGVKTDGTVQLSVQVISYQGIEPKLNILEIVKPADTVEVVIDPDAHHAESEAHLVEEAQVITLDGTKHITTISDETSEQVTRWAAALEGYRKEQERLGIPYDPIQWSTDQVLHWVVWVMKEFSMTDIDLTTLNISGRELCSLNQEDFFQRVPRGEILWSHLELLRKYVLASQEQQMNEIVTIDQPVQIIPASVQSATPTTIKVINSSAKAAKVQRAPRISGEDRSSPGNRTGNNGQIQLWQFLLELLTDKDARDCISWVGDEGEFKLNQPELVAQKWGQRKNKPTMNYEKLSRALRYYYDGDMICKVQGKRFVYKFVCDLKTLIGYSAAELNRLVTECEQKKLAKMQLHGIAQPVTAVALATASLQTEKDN
# Procedure, shortened: as §1
# ERG = biological target: T4, ERG (Homo sapiens, UniProt P11308 1-479)
# T4 sequence: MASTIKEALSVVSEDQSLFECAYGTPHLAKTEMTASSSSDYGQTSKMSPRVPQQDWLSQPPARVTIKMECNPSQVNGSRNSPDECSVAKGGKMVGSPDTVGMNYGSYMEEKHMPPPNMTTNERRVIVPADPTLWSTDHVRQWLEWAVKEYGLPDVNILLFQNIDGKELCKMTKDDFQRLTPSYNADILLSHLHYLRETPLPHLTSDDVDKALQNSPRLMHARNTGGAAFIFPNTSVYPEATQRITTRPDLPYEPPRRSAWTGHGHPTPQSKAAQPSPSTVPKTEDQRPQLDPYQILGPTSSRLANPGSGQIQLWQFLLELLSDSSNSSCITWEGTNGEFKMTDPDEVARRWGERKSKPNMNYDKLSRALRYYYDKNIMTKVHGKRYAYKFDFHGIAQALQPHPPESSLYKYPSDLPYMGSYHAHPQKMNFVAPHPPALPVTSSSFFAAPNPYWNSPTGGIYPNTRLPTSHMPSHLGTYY
# Procedure, shortened: as §1
# ELF1 = ELF1 (Homo sapiens, UniProt P32519 1-619)
# Procedure, shortened: as §1
# EHF = biological target: T5, EHF (Homo sapiens, UniProt Q9NZC4 1-300)
# T5 sequence: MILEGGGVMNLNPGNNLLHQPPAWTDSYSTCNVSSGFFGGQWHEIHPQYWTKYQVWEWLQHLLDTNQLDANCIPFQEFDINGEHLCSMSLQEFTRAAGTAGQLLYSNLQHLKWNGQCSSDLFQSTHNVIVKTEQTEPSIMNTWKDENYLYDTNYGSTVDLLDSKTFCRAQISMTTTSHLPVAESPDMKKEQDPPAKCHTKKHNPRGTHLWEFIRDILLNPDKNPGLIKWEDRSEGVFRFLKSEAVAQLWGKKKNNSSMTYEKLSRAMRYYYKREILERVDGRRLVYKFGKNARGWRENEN
# Procedure, shortened: as §1
# SPI1 = SPI1 (Homo sapiens, UniProt P17947 1-270)
# Procedure, shortened: as §1
# SPIB = SPIB (Homo sapiens, UniProt Q01892 1-262)
# Procedure, shortened: as §1
# ELK3 = biological target: T6, ELK3 (Homo sapiens, UniProt P41970 1-407)
# T6 sequence: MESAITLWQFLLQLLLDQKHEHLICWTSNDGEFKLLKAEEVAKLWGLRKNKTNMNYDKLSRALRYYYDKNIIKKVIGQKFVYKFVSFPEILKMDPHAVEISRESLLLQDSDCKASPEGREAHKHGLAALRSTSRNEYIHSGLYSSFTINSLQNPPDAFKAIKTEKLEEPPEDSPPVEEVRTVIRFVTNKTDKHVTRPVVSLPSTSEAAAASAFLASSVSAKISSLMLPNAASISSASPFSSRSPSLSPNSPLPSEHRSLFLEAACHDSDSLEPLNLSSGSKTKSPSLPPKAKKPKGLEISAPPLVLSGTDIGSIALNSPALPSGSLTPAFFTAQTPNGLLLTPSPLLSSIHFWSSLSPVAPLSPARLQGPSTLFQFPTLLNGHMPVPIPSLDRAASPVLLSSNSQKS
# Procedure, shortened: as §1
# ELF1, sequence (P32519 whole entry): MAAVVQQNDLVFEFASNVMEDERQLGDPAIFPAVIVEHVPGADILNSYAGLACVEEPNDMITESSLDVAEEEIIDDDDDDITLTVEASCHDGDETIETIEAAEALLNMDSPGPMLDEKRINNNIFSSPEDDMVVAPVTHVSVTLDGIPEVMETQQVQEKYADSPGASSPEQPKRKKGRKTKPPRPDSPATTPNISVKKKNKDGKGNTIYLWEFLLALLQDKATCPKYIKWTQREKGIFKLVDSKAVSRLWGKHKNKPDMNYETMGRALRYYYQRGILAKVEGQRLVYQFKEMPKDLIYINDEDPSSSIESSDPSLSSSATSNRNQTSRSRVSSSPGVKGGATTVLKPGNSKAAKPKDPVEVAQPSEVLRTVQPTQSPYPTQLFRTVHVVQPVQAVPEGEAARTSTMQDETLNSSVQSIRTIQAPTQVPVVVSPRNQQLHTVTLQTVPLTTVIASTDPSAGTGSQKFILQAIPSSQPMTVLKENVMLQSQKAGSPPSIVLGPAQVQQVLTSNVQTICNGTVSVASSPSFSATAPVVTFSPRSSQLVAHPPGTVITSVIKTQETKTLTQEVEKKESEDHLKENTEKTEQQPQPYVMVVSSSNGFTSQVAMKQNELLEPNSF
# SPIB, sequence (Q01892 whole entry): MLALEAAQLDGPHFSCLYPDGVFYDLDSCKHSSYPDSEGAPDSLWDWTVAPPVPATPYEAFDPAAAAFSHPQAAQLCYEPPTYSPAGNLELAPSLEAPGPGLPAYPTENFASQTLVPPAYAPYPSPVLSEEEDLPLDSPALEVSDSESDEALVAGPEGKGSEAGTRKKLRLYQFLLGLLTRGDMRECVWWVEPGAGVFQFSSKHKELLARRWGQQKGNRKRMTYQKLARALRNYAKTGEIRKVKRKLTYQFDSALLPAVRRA
sequence,measurement,setting,value
GAAAAT,binding signal,FLI1,"1.16 fold enrichment (6-mer frequency, TF over GST control)"
same,binding signal,ELK1,"1.07 fold enrichment (6-mer frequency, TF over GST control)"
same,binding signal,GABPA,"1.16 fold enrichment (6-mer frequency, TF over GST control)"
same,binding signal,ERG,"1.07 fold enrichment (6-mer frequency, TF over GST control)"
same,binding signal,ELF1,"1.04 fold enrichment (6-mer frequency, TF over GST control)"
same,binding signal,EHF,"1.14 fold enrichment (6-mer frequency, TF over GST control)"
same,binding signal,SPI1,"1.14 fold enrichment (6-mer frequency, TF over GST control)"
same,binding signal,SPIB,"1.18 fold enrichment (6-mer frequency, TF over GST control)"
same,binding signal,ELK3,"1.04 fold enrichment (6-mer frequency, TF over GST control)"
